Screening data as filed in PubChem BioAssay.
This is one part of a sample in which hits are shown more often than they occur.
Pf Dd2 inh: inhibitors of Plasmodium falciparum Dd2 growth | P. falciparum Dd2 growth, SYBR Green, 72 h | Potency, µM (highest dose often 28.9 µM), without a hit: at the highest dose activity, negative = inhibition, most hits filed as inhibitors | actives 4.3% (n = 120,000) | AID 1347417; active means well fitted inhibition curve with a large enough effect;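 further: plate controls were DMSO vehicle for no effect and reference drug for full effect; nearly all actives have a fitted effect of over 65% in size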
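Readout: SYBR Green fluorescence, 485 nm excitation, 535 nm emission, after ~16 h lysis at 37C. Before that, Dd2-infected red cells (2.5% hematocrit) grew 72 h with compound, 29 uM top final concentration.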
* marks the source's active call; other numbers are inactive results; i = inactive; [ ] = another dose, or the depositor's remark. Potency means the concentration at half of the fitted maximal effect.

SMILES | Pf Dd2 inh
CCOC(=O)c1c(-c2ccc(OC)c(OC)c2)csc1NC(=O)c1ccc(F)cc1 | 6%
Cc1ccccc1NC(=O)Nc1ccc2nc(N3CCN(C)CC3)cc(C)c2c1 | 2µM*
O[C@@H]1CO[C@H]2[C@@H]1OC[C@@H]2n1nnnc1Sc1ccccc1 | i
Cc1ccc2nc(-c3c[nH]c4ccccc34)c(Nc3ccccc3C)n2c1 | -24%
CCCCn1c(CN(C)C(C)c2ccccc2OC)cnc1S(=O)(=O)CC (centres undefined) | 8.9µM*
O=C1C2=C(Nc3ccccc3SC2c2ccc(C(F)(F)F)cc2)c2ccccc21 (centres undefined) | 4.5µM*
CCn1ncc(CN2CC[C@H](CNC(=O)COC)[C@H](N(C)C)C2)c1C | -10%
O=C1Nc2ccccc2CC12CCCN2C1CCCCC1 (centres undefined) | 10µM*
COc1cccc(C(=O)Nc2ccccc2-c2nc3ccccc3s2)c1 | i
CC1CCN(c2ccc(CNC(=O)CC3CCOCC3)cc2)CC1 | i
CCC(C)NC(=O)N1CC(n2cc(C(=O)NCc3ccncc3)nn2)C1 (centres undefined) | 16%
CNCC(=O)N1CCCC(N2CCN(c3ccc(OC)cc3)CC2)C1 (centres undefined) | 0%
COc1ccc(CN2CC(Oc3ccc4c(c3)OCO4)C2)cc1 | -2%
CCCCNC(=O)c1cc(NC(=O)CC)cc2nc(C)ccc12 | -2%
COCCN1Cc2[nH]nc(-c3ccc(OC)c(F)c3)c2CC1=O | 11%[44.1 µM]
Cc1c(CC(=O)NCC2CC2)c2c(n1Cc1ccccc1F)CCCC2=O | -8%
COc1ccc(OC)c(CNC(=O)c2ccc3c(c2)N(C)C2CCCCN2C3=O)c1 (centres undefined) | i
Cc1ccc(N2CCN(C(=O)c3cnn(-c4ccc(F)cc4F)c3C3CCN(C(=O)OC(C)(C)C)CC3)CC2)c(C)c1 | 7.9µM*
COC[C@@H]1CN(C(=O)c2ccc3[nH]ccc3c2)C[C@H]1c1ccncc1 | -9%
COc1ccc(CCNC(=O)Cn2cc(C(=O)c3ccc(F)cc3)c(=O)c3ccc(C)nc32)cc1OC | i
CCOc1ccccc1CNC(=O)CC1CCOCC1 | 53%
NC(=O)NCCN1CCCC(N2CCN(c3cccc(C(F)(F)F)c3)CC2)C1 (centres undefined) | -10%
C#CCNC(=O)[C@@H]1Cc2c[nH]c3cccc(c23)[C@H](CC(C)C)N1 | i
Cc1nn2c(c1-c1ccccc1Oc1ccccc1)N(C(=O)Cc1ccc3c(c1)OCO3)CCC2 | -9%
COc1cc(OC)c(NC(c2nnc(-c3ccccc3)o2)c2ccc(F)cc2Cl)cc1Cl (centres undefined) | 6.3µM*
SMILES | Pf Dd2 inh
O=C1COCC2(CN1Cc1c(F)cccc1Cl)CN(c1ccc(C(F)(F)F)cn1)C2 | i
COCc1cc(C)nc2sc3c(c12)NC(c1ccccc1C(=O)O)N(c1ccc(OC)cc1)C3=O (centres undefined) | i
COc1ccc(CCC(=O)NCc2ccc3c(c2)CCN3C(=O)c2ccccc2)cc1 | 6.3µM*
Cc1ccc(Nc2nc(C(N)=O)c(NC(=O)c3ccccc3Br)s2)cc1 | 10µM*
Cc1nc(NCc2ccc(N3CCCC3=O)cc2)cc(C2CC(O)C2)n1 (centres undefined) | -15%
CCOc1ccc(CC(=O)N2CCC3(CC2)N=C(c2ccccc2)NO3)cc1 | i
O=[S+]1([O-])NC2(CCN(Cc3ccsc3)CC2)COc2ccccc21 | -16%
Cc1cccc2nc(-c3ccc(N(C)C)cc3)c(Nc3ccc4c(c3)OCO4)n12 | 7.9µM*
CCNC(=O)N1CCCC1C(=O)Nc1ccccc1-c1ccc(OC)cc1 (centres undefined) | 6%
Cc1ccc(CNC(=O)C2CCN(C(=O)c3ncn4c3COC(c3ccccc3)C4)CC2)cc1 (centres undefined) | -17%
CCOc1ccc(CNC(=O)CCc2cn(CC)c3ccccc23)cc1 | -12%
CC(=O)N1CCN(c2nc3c(s2)CC(C(=O)NC2CCCCC2)CC3)CC1 (centres undefined) | i
COCCNC(=O)CCC1CCN(C(=O)c2ccccc2Cl)CC1 | -3%
O=C(NCCc1ccncc1)C1c2ccccc2C(=O)N(Cc2ccccc2)C12CCCC2 (centres undefined) | -29%
CCOc1ccc(C(=O)N2CCCN(c3cc(-c4ccc(Cl)cc4)[nH]n3)CC2)cc1OCC | 5µM*
COc1ccccc1CC(=O)N1CCCc2ncc(C(=O)NC(c3ccccc3)c3ccccc3)cc21 | 0%
COc1ccc(-c2ccnc(N[C@H]3CO[C@H]4[C@@H]3OC[C@@H]4NC(=O)CC3(CC(=O)O)CCCC3)n2)cc1 | -4%
COc1ccc(C(=O)Nc2cc3c(cc2C(=O)c2ccccc2Cl)OCCO3)cc1 | 23%
CC1CCN(CCCNC(=O)CN2C(=O)CSc3ccc(S(=O)(=O)N4CCOCC4)cc32)CC1 | 6%
Cc1cccc2nc(-c3ccccn3)c(Nc3ccccc3)n12 | 7.1µM*
CCc1cn(C[C@@H](C(=O)O)N(CC)CC)c(=O)[nH]c1=O | 0%[44.1 µM]
COCCC(=O)Nc1ccc2c(c1)CCC(=O)N2C | 5%
OC1(c2csc(CN3CCc4ccccc4C3)n2)CCN(Cc2ccccc2F)CC1 | i
CCCC1=Nc2cc(C(=O)NCCc3ccc(OCC)cc3)ccc2Sc2ccccc21 | -29%
COc1cccc(N2C(=O)CSC23C(=O)N(Cc2ccccc2F)c2ccccc23)c1 (centres undefined) | -19%
SMILES | Pf Dd2 inh
CC(C)c1nc2c(c(-c3ccc(O)cc3)n1)CN(C(=O)C1CC1)CC2 | i
Cc1ccsc1CN1CCC2(CC1)CC(CC(=O)NCc1ccncc1)CCO2 (centres undefined) | i
CC(=O)NCC(=O)N1Cc2ccccc2CC2(CCN(CC3CCNC3)CC2)C1 (centres undefined) | 9%
Cc1ccccc1Nc1nc(-c2cccc(Cl)c2)c2c(n1)-c1ccccc1OC2 | -5%
CCOCc1nc(C2CCCN2S(=O)(=O)c2cccs2)no1 (centres undefined) | 0%
CCOCCn1c(=O)[nH]c2cc(C(=O)NCc3sc(C)nc3C)ccc21 | -14%
CSc1cccc(NC(=O)O[C@@H]2CC[C@]3(C)C(CC[C@@H](O)[C@H]3CC(=O)N3CCC[C@H]3CO)[C@]2(C)CO)c1 (some centres undefined) | -18%
CC(C)CC(=O)N1CCCCCC1CN1CCC(C)CC1 (centres undefined) | i
CN(C)C(=O)[C@H]1CN2CCC1C[C@@H]2Cn1cc(CCO)nn1 (some centres undefined) | 50%[44.1 µM]
O=C(c1ccco1)N1CCN(c2ncncc2-c2nc(-c3ccccc3)no2)CC1 | 4µM*
Cc1cc(C)c(CNC(=O)c2cc(-c3ccc(CO)cc3)cc3c2OCCN3C)c(=O)[nH]1 | -10%[44.1 µM]
CCNC(=O)Cc1ccc(N(Cc2ccc(C)cc2)C(=O)c2ccco2)cc1 | i
COCCNc1ccc(-c2noc([C@@H]3CCCN3C3CCC3)n2)cn1 | i
CN(C)c1cccc(Oc2nnnn2[C@H]2CO[C@H]3[C@@H]2OC[C@@H]3NC(=O)c2cncnc2)c1 | -21%
